The results in this text go back to the supplement of paper PMC12819154, “High-throughput peptide-centric local stability assay extends protein–ligand identification to membrane proteins, tissues and bacteria” (Nature Structural & Molecular Biology, 2025).
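Further: lysate desalted by size exclusion to strip endogenous ATP, peptide intensities built from DIA-NN precursor signals, and peptides missing any value discarded before comparison.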

Compound in the experiment: Nc1ncnc2c1ncn2[C@@H]1O[C@H](COP(=O)(O)OP(=O)(O)OP(=O)(O)O)[C@@H](O)[C@H]1O [adenosine 5'-triphosphate]
The experiment is described as follows: log2 fold change of tryptic peptide abundance, ligand vs vehicle (limited proteolysis) (log2 ratio); higher = more trypsin-susceptible (destabilized). As to conditions: ligand concentration: 5 mM; sample: E. coli desalted lysate; replicate design: treated before aliquoting. On the procedure: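 HT-PELSA: desalted E. coli K-12 BW25113 lysate (with 12 mM MgCl2) incubated with 5 mM ATP (pH 7) or water for 30 min at 25 C, then a 4 min trypsin pulse at 22 C. Peptides were quantified by DIA-MS (4 replicates). Value is the peptide log2 fold change (treated/control); negative = stabilized. Scale: negative = ligand-stabilized region.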
“UniProt P0A6H5 (peptide sequence: VQAIEKNR, peptide start residue: 113)”: the log2 fold change is 1.65. On to “UniProt P77610 (peptide sequence: WLNAHEEGYHK, peptide start residue: 18)”, for which the log2 fold change is -0.358. Take “UniProt P75874 (peptide sequence: YLLDQGYHVIPVSPK, peptide start residue: 35)”: the log2 fold change came to 0.437. The figure for “UniProt P18775 (peptide sequence: IAHAVDSAIPTK, peptide start residue: 42)” is -0.536.

On to “UniProt P21645 (peptide sequence: KTAALVMNIDDMSKR, peptide start residue: 315)”, for which the log2 fold change was -0.565. Take “UniProt P22255 (peptide sequence: ESFLNPGFR, peptide start residue: 234)”: the log2 fold change was determined as 0.721. Take “UniProt P37744 (peptide sequence: KGFIDVEQVRK, peptide start residue: 261)”: the log2 fold change was -0.836. To “UniProt P31455 (peptide sequence: AYPGLVNVPR, peptide start residue: 290)” belongs -1.05; to “UniProt P25748 (peptide sequence: IGYLSSSHGIEDDAMRK, peptide start residue: 179)”, 0.977; to “UniProt P27298 (peptide sequence: DGDHYATLNTAQK, peptide start residue: 115)”, 1.13. As for “UniProt P78061 (peptide sequence: FCHVYHACK, peptide start residue: 441)”, the log2 fold change was -1.83. For “UniProt P37689 (peptide sequence: LVAAIKSGK, peptide start residue: 383)”, the log2 fold change is -2.15.

“UniProt P15254 (peptide sequence: QALIDANLR, peptide start residue: 169)”: the log2 fold change was -0.778.

For the target “UniProt P25516 (peptide sequence: KTLGLTGEEK, peptide start residue: 823)”, the log2 fold change was -0.721.

As to “UniProt P10907 (peptide sequence: ILELDGLLK, peptide start residue: 121)”, the log2 fold change is -0.369. For “UniProt P37648 (peptide sequence: DKGLPEEEFNALVAQK, peptide start residue: 363)”, the log2 fold change came to 0.498. In the case of “UniProt P09053 (peptide sequence: ILAEEIERAWAESH, peptide start residue: 404)”, the log2 fold change was -0.817.

As to “UniProt P37344 (peptide sequence: ETLLNYR, peptide start residue: 215)”, the log2 fold change is -1.98.

“UniProt P76116 (peptide sequence: NEAYVTHR, peptide start residue: 284)”: the log2 fold change is -0.872.

Turning to “UniProt P08957 (peptide sequence: SRIGQEQLQFYR, peptide start residue: 61)”, the log2 fold change was 1.09. The figure for “UniProt P24200 (peptide sequence: TLSQPEGSR, peptide start residue: 169)” is -0.499; for “UniProt P00582 (peptide sequence: QLNIPRK, peptide start residue: 776)” it is -3.24.

For the target “UniProt P16095 (peptide sequence: VGIGPSSSHTVGPMK, peptide start residue: 10)”, the log2 fold change was 0.369. Turning to “UniProt P77615 (peptide sequence: AIEELQYQPNKLAR, peptide start residue: 40)”, the log2 fold change was determined as 0.358. Consider “UniProt P33593 (peptide sequence: VLALVGGSGSGK, peptide start residue: 31)”, for which the log2 fold change was -0.833. The figure for “UniProt P23837 (peptide sequence: EITEQYEGK, peptide start residue: 451)” is -1.72.

As for “UniProt P06149 (peptide sequence: VRDIEADTPAR, peptide start residue: 232)”, the log2 fold change was -1.35.

“UniProt P75960 (peptide sequence: LHGAHTVELNLEPSQVGNEFAEK, peptide start residue: 231)”: the log2 fold change was 0.525.
